Data reported in the supplement of paper PMC11732987, “Enantioselective OTUD7B fragment discovery through chemoproteomics screening and high-throughput optimisation” (Communications Chemistry, 2025).

Assays:
Test in all cases: log2 ratio of Biotin-Ahx-Ub-VS probe labelling (fragment/DMSO); higher = less target engagement (more negative = stronger competition), active = hit call of the paper (q ≤ 0.05, log2 ratio ≤ -1)
Settings in all cases: compound concentration: 200 uM; treatment time: 3 h
USP42 = target: T1, USP42 (UniProt Q9H9J4)
T1 sequence (whole entry): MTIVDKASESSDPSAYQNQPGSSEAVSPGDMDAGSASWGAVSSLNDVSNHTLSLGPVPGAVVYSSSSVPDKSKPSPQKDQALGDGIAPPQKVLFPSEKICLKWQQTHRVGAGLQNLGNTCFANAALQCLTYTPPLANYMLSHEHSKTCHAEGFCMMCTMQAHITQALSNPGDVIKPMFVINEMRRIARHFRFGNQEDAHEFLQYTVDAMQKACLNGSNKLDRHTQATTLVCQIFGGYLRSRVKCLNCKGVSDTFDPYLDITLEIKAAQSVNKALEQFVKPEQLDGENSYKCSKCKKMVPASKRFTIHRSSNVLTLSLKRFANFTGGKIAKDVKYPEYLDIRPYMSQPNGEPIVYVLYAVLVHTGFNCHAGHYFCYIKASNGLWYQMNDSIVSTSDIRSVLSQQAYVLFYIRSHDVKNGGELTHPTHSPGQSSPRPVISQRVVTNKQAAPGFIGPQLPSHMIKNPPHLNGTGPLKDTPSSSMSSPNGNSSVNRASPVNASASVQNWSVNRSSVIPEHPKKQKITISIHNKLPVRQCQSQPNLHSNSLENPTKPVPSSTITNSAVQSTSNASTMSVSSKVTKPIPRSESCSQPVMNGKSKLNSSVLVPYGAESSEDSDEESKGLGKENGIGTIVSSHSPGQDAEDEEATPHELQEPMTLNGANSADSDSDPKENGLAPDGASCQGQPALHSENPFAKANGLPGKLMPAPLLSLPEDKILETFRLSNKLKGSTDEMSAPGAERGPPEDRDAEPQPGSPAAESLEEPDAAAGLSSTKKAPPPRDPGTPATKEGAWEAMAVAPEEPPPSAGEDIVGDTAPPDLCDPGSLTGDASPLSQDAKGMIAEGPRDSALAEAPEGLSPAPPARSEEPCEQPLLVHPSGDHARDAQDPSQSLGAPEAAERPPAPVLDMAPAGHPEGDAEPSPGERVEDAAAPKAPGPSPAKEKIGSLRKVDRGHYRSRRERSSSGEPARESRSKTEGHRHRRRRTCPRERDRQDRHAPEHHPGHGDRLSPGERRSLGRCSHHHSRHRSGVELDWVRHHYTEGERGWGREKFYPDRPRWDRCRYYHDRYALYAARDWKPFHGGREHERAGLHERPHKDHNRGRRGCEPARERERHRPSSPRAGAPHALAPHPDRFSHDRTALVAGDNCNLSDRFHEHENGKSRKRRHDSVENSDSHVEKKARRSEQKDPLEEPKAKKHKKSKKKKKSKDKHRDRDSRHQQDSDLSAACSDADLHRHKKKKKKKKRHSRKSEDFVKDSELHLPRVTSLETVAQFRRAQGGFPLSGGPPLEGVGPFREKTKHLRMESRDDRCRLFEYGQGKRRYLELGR
Procedure, shortened: (§1)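 Average log2 ratios of fragment over vehicle were obtained by unpaired t-test from global-median-normalised Spectronaut label-free quantities. Proteins with ≥2 unique peptides were included. HEK293T lysate (495 µg per sample) was treated in triplicate with fragment at 200 µM or vehicle for 3 h, then with Biotin-Ahx-Ub-VS at 0.5 µM final for 1 h, and labelled DUBs were NeutrAvidin-enriched and run by diaPASEF LC-MS/MS.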

USP46 = USP46 (UniProt P62068)
Sequence of USP46 (P62068 whole entry): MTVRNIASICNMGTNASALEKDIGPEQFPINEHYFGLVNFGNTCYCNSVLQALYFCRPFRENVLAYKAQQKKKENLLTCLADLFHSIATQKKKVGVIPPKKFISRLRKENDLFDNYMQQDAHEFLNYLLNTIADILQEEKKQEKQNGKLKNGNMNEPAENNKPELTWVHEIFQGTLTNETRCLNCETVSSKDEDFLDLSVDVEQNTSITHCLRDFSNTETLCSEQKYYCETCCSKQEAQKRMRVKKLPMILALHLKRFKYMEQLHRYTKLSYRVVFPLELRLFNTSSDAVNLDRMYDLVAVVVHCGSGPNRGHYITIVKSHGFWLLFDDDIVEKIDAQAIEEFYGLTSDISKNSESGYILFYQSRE
Procedure, shortened: as §1

USP47 = target: T2, USP47 (UniProt Q96K76)
T2 sequence (whole entry): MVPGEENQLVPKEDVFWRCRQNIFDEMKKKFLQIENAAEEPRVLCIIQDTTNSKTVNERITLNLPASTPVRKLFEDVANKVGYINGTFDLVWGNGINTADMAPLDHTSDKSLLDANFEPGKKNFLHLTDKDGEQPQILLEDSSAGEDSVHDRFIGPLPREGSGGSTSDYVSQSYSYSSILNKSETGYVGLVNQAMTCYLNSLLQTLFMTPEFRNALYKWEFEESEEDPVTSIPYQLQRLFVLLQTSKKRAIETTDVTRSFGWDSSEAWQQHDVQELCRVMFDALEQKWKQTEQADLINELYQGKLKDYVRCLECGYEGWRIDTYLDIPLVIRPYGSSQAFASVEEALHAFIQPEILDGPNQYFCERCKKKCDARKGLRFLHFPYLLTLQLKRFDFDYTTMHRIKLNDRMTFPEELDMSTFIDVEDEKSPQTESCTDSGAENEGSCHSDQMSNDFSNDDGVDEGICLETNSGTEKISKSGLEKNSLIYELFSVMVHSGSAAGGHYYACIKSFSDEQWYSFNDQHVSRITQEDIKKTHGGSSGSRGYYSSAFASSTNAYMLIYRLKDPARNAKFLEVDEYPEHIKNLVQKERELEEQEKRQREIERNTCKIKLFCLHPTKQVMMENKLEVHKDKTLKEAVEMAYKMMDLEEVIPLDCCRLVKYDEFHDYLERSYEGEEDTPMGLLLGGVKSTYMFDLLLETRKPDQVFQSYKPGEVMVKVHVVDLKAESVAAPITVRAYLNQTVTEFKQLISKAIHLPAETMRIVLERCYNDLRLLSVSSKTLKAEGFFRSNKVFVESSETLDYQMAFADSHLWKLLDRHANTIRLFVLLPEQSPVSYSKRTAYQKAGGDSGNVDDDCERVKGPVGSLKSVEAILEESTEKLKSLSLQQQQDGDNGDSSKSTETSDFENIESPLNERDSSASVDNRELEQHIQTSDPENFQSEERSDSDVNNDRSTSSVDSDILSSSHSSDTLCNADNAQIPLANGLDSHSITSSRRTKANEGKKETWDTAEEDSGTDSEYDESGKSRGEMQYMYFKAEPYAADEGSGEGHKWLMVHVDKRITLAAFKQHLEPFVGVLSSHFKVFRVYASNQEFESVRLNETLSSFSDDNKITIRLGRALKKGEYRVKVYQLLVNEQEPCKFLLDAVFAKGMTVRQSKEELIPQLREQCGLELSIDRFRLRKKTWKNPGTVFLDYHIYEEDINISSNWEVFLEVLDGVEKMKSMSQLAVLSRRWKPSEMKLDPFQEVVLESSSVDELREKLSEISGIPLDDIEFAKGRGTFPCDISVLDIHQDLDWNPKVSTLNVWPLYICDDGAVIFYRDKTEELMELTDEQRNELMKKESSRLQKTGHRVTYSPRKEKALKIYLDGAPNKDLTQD
Procedure, shortened: as §1

USP48 = target: T3, USP48 (UniProt Q86UV5)
T3 sequence (whole entry): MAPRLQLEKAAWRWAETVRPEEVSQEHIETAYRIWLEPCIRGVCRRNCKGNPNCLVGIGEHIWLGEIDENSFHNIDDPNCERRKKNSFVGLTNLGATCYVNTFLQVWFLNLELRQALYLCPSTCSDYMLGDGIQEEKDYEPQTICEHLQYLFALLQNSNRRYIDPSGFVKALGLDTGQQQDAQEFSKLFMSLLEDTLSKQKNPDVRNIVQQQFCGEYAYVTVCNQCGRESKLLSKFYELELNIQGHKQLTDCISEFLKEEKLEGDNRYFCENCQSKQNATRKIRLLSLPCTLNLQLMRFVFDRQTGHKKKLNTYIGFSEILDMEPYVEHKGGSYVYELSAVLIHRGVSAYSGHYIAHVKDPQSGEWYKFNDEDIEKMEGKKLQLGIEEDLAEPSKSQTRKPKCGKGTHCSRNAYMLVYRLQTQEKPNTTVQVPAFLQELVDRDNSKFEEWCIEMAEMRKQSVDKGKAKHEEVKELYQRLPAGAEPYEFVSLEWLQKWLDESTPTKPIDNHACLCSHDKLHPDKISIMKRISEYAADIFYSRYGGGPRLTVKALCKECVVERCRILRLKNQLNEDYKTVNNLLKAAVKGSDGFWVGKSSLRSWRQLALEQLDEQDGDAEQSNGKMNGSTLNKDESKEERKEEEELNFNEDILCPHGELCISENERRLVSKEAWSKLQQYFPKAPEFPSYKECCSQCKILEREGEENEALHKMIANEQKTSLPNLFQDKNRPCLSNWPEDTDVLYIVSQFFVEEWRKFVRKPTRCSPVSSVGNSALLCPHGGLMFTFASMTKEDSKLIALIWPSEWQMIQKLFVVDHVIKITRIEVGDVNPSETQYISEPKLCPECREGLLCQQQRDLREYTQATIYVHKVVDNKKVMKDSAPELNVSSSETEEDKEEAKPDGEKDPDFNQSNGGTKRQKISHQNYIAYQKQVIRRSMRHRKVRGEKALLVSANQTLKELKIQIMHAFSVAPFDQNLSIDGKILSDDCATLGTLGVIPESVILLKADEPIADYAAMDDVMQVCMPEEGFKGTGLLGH
Procedure, shortened: as §1

USP5 = target: T4, USP5 (UniProt P45974)
T4 sequence (whole entry): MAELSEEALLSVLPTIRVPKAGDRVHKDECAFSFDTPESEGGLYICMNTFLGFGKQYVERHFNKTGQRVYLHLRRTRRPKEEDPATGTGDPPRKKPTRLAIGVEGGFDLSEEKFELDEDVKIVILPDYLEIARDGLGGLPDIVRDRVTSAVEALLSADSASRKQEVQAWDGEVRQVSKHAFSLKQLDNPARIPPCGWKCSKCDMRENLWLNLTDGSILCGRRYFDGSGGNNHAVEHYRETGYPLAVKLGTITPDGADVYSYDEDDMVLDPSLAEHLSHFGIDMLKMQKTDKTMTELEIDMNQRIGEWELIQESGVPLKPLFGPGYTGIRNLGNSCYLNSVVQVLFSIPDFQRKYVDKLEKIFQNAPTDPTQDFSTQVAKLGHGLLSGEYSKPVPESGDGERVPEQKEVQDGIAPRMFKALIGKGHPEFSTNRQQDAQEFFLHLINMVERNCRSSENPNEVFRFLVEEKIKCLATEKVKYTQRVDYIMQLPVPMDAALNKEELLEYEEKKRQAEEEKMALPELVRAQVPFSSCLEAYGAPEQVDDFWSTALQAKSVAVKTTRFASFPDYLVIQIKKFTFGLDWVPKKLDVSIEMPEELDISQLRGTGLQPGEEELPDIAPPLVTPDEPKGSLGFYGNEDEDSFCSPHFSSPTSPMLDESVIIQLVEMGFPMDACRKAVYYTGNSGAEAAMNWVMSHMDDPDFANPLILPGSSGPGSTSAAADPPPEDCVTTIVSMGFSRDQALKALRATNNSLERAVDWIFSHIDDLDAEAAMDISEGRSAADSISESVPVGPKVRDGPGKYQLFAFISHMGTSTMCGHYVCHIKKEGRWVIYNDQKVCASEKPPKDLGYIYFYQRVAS
Procedure, shortened: as §1

USP54 = USP54 (UniProt Q70EL1)
Procedure, shortened: as §1

USP7 = USP7 (UniProt Q93009)
Sequence of USP7 (Q93009 whole entry, looked up): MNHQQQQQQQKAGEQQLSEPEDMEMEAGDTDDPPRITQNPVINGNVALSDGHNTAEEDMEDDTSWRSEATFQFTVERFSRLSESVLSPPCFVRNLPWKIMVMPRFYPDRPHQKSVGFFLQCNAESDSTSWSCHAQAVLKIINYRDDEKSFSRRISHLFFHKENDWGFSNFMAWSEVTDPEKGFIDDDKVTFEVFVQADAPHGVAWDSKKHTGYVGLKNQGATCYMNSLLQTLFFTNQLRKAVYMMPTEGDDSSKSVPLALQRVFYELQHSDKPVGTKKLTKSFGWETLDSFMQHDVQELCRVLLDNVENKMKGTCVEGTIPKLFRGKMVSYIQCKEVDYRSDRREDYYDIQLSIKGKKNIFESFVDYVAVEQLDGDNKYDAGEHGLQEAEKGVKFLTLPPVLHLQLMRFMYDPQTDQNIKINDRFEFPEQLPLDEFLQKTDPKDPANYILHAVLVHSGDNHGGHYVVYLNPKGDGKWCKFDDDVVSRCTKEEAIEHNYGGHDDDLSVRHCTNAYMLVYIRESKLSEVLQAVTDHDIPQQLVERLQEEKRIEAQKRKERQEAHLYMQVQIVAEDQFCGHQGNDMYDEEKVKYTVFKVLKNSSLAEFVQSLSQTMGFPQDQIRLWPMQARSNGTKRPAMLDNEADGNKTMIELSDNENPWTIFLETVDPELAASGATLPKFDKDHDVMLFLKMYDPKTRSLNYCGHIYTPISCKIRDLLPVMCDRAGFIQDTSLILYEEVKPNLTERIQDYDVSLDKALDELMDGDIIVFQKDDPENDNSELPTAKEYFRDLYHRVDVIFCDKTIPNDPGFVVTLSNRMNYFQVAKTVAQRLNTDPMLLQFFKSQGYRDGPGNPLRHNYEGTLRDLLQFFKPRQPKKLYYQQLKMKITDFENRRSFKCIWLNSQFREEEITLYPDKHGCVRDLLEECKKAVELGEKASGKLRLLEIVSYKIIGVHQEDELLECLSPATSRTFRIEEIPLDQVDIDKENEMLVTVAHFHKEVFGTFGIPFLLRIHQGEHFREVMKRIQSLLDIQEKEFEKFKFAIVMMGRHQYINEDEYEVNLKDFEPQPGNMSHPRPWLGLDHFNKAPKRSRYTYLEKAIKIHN
Procedure, shortened: as §1

USP8 = target: T5, USP8 (UniProt P40818)
T5 sequence (whole entry): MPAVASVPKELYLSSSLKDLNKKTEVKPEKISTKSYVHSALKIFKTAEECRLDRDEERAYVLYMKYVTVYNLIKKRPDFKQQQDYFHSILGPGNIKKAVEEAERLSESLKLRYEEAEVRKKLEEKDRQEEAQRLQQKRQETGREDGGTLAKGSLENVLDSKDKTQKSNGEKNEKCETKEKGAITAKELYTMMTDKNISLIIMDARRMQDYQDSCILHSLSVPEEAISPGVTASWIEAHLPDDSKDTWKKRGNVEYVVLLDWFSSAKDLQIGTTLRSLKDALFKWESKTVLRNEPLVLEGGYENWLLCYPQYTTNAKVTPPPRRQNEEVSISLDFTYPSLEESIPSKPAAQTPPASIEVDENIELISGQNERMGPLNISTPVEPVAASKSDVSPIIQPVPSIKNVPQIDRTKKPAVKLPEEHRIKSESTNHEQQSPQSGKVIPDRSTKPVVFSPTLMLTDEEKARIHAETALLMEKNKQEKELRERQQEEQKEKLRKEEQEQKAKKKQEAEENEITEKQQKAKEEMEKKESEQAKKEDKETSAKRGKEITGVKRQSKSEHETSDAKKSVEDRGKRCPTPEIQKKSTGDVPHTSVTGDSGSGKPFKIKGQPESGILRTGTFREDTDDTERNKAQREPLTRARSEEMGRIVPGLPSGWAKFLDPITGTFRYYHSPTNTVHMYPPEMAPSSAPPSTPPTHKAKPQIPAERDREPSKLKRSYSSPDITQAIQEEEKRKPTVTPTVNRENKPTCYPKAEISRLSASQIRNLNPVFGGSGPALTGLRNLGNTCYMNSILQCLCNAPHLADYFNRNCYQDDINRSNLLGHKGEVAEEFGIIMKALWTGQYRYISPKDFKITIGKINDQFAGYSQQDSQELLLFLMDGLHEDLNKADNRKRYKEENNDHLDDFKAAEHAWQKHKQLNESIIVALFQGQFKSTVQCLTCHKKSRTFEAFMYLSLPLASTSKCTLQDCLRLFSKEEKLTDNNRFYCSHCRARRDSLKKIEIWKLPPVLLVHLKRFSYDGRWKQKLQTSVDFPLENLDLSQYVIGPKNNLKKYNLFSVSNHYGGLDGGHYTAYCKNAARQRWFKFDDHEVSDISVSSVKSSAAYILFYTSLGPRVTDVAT
Procedure, shortened: as §1

USP9X = USP9X (UniProt Q93008)
Sequence of USP9X (Q93008 whole entry): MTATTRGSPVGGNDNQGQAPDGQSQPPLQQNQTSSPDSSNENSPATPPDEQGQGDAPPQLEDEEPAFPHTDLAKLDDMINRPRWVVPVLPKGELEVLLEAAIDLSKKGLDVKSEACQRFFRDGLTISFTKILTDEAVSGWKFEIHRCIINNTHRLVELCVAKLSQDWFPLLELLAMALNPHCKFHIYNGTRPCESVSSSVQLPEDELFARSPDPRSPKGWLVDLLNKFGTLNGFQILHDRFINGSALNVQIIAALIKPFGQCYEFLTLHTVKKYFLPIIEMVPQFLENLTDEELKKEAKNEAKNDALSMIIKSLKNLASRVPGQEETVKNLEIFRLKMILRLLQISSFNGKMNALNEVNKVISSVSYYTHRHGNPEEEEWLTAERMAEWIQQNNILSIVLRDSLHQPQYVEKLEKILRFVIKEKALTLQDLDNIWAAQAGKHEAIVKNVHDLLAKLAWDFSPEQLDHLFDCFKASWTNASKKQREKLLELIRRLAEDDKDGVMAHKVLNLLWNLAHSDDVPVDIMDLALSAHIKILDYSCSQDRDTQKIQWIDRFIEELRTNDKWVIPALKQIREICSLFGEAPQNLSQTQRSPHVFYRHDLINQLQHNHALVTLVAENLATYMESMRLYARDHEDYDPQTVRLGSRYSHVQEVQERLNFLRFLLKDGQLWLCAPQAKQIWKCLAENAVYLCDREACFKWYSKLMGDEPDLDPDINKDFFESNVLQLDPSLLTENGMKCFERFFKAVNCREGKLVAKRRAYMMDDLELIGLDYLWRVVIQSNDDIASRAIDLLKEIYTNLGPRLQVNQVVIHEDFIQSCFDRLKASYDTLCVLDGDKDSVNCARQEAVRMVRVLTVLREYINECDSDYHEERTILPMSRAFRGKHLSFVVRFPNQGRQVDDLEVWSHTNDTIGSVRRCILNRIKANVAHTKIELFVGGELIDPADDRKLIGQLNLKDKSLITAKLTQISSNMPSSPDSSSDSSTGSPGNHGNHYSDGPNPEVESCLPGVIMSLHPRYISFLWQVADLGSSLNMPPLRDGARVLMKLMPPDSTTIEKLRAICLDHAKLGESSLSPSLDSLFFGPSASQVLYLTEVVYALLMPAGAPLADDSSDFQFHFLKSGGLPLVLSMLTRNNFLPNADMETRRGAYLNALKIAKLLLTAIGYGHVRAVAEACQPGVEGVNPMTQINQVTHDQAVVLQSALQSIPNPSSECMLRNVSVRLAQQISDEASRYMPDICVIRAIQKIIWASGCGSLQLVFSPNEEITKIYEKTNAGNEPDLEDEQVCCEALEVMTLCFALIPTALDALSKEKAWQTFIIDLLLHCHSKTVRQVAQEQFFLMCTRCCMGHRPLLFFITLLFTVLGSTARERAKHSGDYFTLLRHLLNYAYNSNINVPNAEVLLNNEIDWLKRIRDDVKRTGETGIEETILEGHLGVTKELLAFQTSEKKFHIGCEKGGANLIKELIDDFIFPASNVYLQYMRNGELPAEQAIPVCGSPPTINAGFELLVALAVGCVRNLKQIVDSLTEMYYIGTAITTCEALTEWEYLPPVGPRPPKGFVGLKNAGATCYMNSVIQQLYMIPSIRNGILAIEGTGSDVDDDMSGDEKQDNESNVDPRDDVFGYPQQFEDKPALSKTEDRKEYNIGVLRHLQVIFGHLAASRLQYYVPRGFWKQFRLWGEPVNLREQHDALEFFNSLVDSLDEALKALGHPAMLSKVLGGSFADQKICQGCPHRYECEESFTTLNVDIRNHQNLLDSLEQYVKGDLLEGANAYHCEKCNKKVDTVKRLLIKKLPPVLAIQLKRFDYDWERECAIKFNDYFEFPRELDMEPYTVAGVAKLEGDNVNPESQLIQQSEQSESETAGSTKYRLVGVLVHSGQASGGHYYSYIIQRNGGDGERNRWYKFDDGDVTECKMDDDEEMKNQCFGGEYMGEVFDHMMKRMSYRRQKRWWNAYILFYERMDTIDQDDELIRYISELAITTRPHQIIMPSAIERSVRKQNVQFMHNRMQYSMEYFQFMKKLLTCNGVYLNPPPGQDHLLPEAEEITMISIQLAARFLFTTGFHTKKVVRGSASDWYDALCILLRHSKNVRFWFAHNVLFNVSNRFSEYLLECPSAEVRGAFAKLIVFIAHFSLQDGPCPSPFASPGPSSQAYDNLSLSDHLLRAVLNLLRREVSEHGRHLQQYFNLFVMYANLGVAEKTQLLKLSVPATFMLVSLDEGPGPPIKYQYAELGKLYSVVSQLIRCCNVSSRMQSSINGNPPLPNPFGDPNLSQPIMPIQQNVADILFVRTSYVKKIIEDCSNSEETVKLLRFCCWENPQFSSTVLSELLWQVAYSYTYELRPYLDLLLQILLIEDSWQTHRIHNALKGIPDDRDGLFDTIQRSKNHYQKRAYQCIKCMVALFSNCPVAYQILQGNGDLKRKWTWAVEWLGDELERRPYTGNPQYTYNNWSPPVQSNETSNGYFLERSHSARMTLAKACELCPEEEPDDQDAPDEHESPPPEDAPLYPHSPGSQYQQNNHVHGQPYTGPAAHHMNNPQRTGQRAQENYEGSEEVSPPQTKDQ
Procedure, shortened: as §1

UniProt O00487 = target: UniProt O00487
Sequence of UniProt O00487 (O00487 whole entry): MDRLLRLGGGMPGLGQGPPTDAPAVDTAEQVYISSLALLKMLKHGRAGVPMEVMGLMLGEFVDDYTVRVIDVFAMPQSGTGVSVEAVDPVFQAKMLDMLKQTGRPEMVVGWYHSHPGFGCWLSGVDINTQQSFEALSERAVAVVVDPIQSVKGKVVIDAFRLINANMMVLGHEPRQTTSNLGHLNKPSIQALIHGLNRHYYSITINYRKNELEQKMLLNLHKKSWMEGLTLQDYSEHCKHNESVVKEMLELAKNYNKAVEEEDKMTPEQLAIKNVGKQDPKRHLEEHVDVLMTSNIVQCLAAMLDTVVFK
Procedure, shortened: as §1

Measured: log2 ratio of Biotin-Ahx-Ub-VS probe labelling

Cc1ccc(CN(C)C(=O)CCl)o1
inactive: USP42 0.191 | USP46 -0.175 | USP47 0.0147 | USP48 -0.264 | USP5 0.245 | USP54 0.355 | USP7 -0.538 | USP8 -0.199 | USP9X -0.23 | UniProt O00487 -0.0611
